From PubChem
KDM5B inh: inhibitors of human KDM5B histone demethylase; Q9UGL1; KDM5B demethylase, FDH-coupled NADH fluorescence (FDH is formaldehyde dehydrogenase); Potency, µM (top dose mostly 57.7 µM), hits mostly inhibitors; hit rate 2.6% among 220,000; also: nearly all actives have a fitted effect of over 70% in size
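qHTS format, multiple compound concentrations. Buffer 50 mM HEPES pH 7.5/0.01% Tween-20; 200 nM KDM5BΔAP final; 10 min compound preincubation; substrate-mix levels 12.5 µM peptide, 25 µM α-KG, 0.25 mM NAD⁺; 30 min RT; ΔRFU.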
HEK293 viab: cell viability loss counter-screen; hit rate 0.12% among 150,000; HEK-293-SNCA-luc viability, GF-AFC fluorescence, 24 h; Potency, µM (highest dose often 57.1 µM), most hits filed as cytotoxic; also: nearly all actives have a fitted effect of over 30% in size
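Cytotoxicity counterscreen: after 24 h compound treatment of genome-edited SNCA-luciferase HEK-293 cells, live-cell protease substrate GF-AFC read by fluorescence after 30 min; activity scaled between DMSO (0%) and medium-only (-100%), curves Hill-fitted.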
SNCA expr inhib: SNCA gene expression inhibition. HEK-293 SNCA-luciferase knock-in, luminescence, 24 h. Potency, µM (series often up to 57.2 µM), most hits filed as inhibitors. hit rate 0.17% among 140,000. AID 1671194; also: nearly all actives have a fitted effect of over 45% in size
IP6K1 inh: inhibitors of human IP6K1; Q92551; IP6K1 kinase, ADP-Glo luminescence, 2 h; hits give low values; activity change, % (series mostly up to about 58 µM); hit rate 0.81% among 140,000; AID 1645851; in the data active = activity change below about -25%
Target sequence (Q92551 whole entry, looked up): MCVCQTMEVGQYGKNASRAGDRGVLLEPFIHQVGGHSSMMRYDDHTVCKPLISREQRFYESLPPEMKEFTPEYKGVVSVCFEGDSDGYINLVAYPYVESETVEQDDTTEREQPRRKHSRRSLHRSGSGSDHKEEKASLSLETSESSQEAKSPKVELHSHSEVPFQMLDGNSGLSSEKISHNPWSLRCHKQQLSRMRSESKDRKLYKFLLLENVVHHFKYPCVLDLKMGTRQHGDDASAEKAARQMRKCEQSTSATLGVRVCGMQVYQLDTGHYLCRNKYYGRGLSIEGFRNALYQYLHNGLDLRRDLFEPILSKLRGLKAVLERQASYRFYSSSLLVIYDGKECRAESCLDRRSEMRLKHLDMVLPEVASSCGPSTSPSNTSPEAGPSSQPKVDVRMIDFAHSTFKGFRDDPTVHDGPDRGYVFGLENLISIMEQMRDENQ
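ADP-Glo luminescence measures ADP made by human IP6K1 during a 2 h RT reaction with ATP/IP6 (mix at 1.3 mM/130 uM); top library doses 57.5 and 19.1 uM final.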
A number is an active result; – = inactive; ? = inconclusive; · = no result given. In the library only some 2.8% were active in any assay of this set; here they are far more common. Unless noted, calls follow the shape of the dose curve; as a rule, active = well fitted curve in the direction sought with a large enough effect; inconclusive = small, poorly fitted or top-dose-only effect, or another doubt; inactive = no such curve, though single readings can be large; an effect the other way counts as inactive or inconclusive.

SMILES | KDM5B inh | HEK293 viab | SNCA expr inhib | IP6K1 inh
C=CCNC(=O)C1CCCN(S(=O)(=O)c2ccc(-n3cnnn3)cc2)C1 (configuration not stated) | – | · | · | ·
Cc1nnc(SCC(=O)NC2CCCC2)n1CCc1ccccc1 | – | · | · | ·
C=CCNC(=S)NN=C1CCC(CCC)CC1 (configuration not stated) | – | · | · | ·
Cc1ccc2oc(=O)n(CCNC(=O)Nc3ccccc3C)c2c1 | – | – | – | –
Cc1ccc(-c2ncc(NC(=O)c3cc(F)ccc3F)cn2)cc1 | 28.2µM | – | – | –
COc1ccc(-c2cc3nc(C)c(CCC(=O)Nc4cccc(C(F)(F)F)c4)c(C)n3n2)c(OC)c1 | – | – | – | –
CN(Cc1nc2ccccc2s1)C(=O)c1cccc(S(=O)(=O)Nc2ccccc2F)c1 | – | · | · | ·
COCCN(Cc1cccs1)S(=O)(=O)c1ccc(Br)cc1Cl | – | · | · | ·
COc1ccc(F)cc1-c1ncc2c(n1)OCCN(c1cccc(C(F)(F)F)c1)C2=O | 39.8µM | – | ? | –
CCCc1ccc(S(=O)(=O)N2CCc3nc4cc[nH]n4c(=O)c3C2)cc1 | 14.1µM | – | ? | –
O=C(OCC(=O)C1CCCCC1)/C(=C/c1ccccc1)c1cccs1 | – | · | · | ·
CCc1noc(-c2cccn3c(CNC(=O)Cc4ccccc4Cl)nnc23)n1 | 20µM | – | – | –
O=c1ncn(Cc2ccccc2)c2ccc(-c3ccccc3)nc12 | 35µM | – | – | –
COc1ccc(-c2nc(C(=O)N3CCCC3)n3ccccc23)cc1 | ? | – | – | –
O=C(NCC1CC1)c1cccc(OC2CN(Cc3cccc(F)c3)C2)c1 | – | – | – | –
O=C1CCN(CC(O)COc2ccccc2)c2ccsc2CN1Cc1ccccc1 (configuration not stated) | · | · | · | –
O=C([C@@H]1C[C@H](Oc2ccccc2)CN1C(=O)CCCc1ccccc1)N1CCCC1 | – | – | – | –
O=C(NC1CCc2nn(CC3CC3)c(=O)n2CC1)c1ccc[nH]c1=O (configuration not stated) | 28.2µM | – | – | –
CC(=O)N1Cc2ccccc2CC2(CCCN(CC3CCNC3)C2)C1 (configuration not stated) | 25µM | – | – | –
COc1cccc(CN2CCc3nc(C(=O)NCC4CC4)oc3CC2)c1 | 39.8µM | – | – | –
Cc1cn2nc(C(=O)Nc3cccc(F)c3C)cc2c(N2CCCC2)n1 | 25µM | ? | – | –
O=C(N[C@H]1CCN2C(=O)c3cc(-c4cccs4)ccc3NC(=O)[C@H]12)c1cccs1 | 31.6µM | – | – | –
CCOC(=O)CN1CCCC1c1ccc(C(=O)NCCn2ccnc2)s1 (configuration not stated) | 28µM | – | – | –
CCCS(=O)(=O)N1CCc2n[nH]c(=O)n2CC1 | – | – | ? | –
Cc1cnc(C(=O)OCC(=O)c2ccc(-c3ccccc3)cc2)cn1 | – | · | · | ·
SMILES | KDM5B inh | HEK293 viab | SNCA expr inhib | IP6K1 inh
Cc1ccc(C2=NC3(CCN(C(=O)c4cc(F)ccc4Cl)CC3)ON2)cc1 | – | – | – | –
O=C(NCc1cccc(F)c1)c1nc2c(o1)CCN(Cc1cc(F)ccc1F)CC2 | 31.6µM | – | – | –
O=C(NCCN1CCCCC1)c1ccc(N2CC3CC(C2)[C@H]2CCCC(=O)N2C3)nc1 (some centres not stated) | – | – | – | –
CC1(C)[C@H]2CC[C@@H](CNC(=O)c3cccc(Br)c3)[C@@H]1C2 | – | – | – | –
COc1ccc(NC(=O)c2cc3n(n2)CC(c2ccc4c(c2)OCO4)OC3)c(OC)c1 (configuration not stated) | 35.5µM | – | – | –
CN(CC1CC1)C(=O)c1cc(-c2ccccc2Cl)nc2ccccc12 | – | · | · | ·
CCOC(=O)c1c(C)oc2ncnc(N3CCN(c4ccccc4F)CC3)c12 | – | – | – | –
Cc1cn2nc(C(=O)N3CCCC3)cc2c(N2CCSCC2)n1 | 28.2µM | – | – | –
COc1ccc(OCC(=O)Nc2ccc3oc(-c4ccc(OC)cc4)nc3c2)cc1 | – | · | · | ·
CCc1nc2c(NC(=O)c3ccc(F)c(Cl)c3)cccn2n1 | 25.1µM | – | – | –
CCn1nc(C(=O)OC(C)C(=O)Nc2cccc3ccccc23)c2ccccc2c1=O (configuration not stated) | – | · | · | ·
COCCNC(=O)c1ccc2c(c1)N(C)C(CC(=O)NCc1ccon1)CO2 (configuration not stated) | 28µM | ? | – | –
CC(C)CCNC(=O)c1ccc2c(c1)nc1n2CCCC1 | – | · | · | ·
Cc1ccc(-n2ncc3c(N4CCCCC4)ncnc32)cc1 | ? | – | 0.89µM | –
CCCN(C)C(=O)c1ccc(-c2nnc3ccc(NC(=O)C4CCC4)cn23)cc1 | 22µM | – | – | –
O=C(N[C@H]1CO[C@H]2[C@@H]1OC[C@@H]2Nc1nccc(-c2cccs2)n1)c1ccc(C(F)(F)F)cc1 | ? | – | ? | –
COc1cncc(N2C[C@H]3[C@H](C2)[S+](=O)([O-])C(C)(C)C(=O)N3Cc2ccccc2)c1 | 7.08µM | – | ? | –
O=C(OCc1ccccc1Cl)c1cccc(CN2CCCC2=O)c1 | – | · | · | ·
COCCN1CCOc2nc(-c3ccc(F)c(Cl)c3)ncc2C1=O | – | – | – | –
CCC1CCCCN1C(=O)c1nn(-c2ccc(OC)cc2)c(=O)c2c1c1ccccc1n2C (configuration not stated) | – | – | – | –
O=c1n(-c2cccc(Cl)c2)nc2n1CCN(Cc1cccc3ccccc13)C2 | – | – | – | –
O=C(Cn1nc2c(cc1=O)CCCCC2)N1CC=C(c2c[nH]c3ccccc23)CC1 | 17.8µM | – | – | –
CC(=O)Nc1cccc(-c2ccc3c(n2)CN(Cc2ccccc2C)C(=O)CO3)c1 | – | ? | – | –
CO[C@H]1C[C@@H](O)C12CCN(C(=O)CCc1ccc(-c3cccs3)o1)CC2 | 14µM | ? | – | –
CC(NC(=O)C1CCCO1)C(=O)N1CCN(c2ccccn2)CC1 (configuration not stated) | 25.1µM | – | – | –
SMILES | KDM5B inh | HEK293 viab | SNCA expr inhib | IP6K1 inh
Cc1nn2c(c1-c1ccnn1C(C)C)N(C(=O)C(C)C)CCC2 | – | – | – | –
O=C(NCc1ccccn1)c1ccc(-c2ccc(N3CCCCC3)nc2)cc1 | 16µM | – | – | –
COCCN1C(=O)c2ccccc2C(C(=O)NCc2ccccc2Cl)C12CCCC2 (configuration not stated) | ? | – | – | –
C1CCC(c2nc(CCOCC3CCOCC3)no2)NC1 (configuration not stated) | 31.6µM | – | – | –
Cc1cc(C[C@@H]2COC[C@@H]2NC(=O)c2cc(-c3ccccc3O)n[nH]2)on1 | – | – | – | –
O=C(CCC[C@@H]1[C@H]2CCCN3CCC[C@@H](CN1Cc1ccccc1)[C@@H]23)NCCCn1cccn1 | 22µM | – | – | –
Cc1ccc(Cn2cccc2C2=NC(C)(C)CO2)cc1 | – | – | ? | –
Cc1noc(-c2ccc3c(c2)OCO3)c1C(=O)NCCCCc1ccccc1 | 28.2µM | – | – | –
O=C(c1ccccc1)N1CCCn2cc(-c3ccc4c(c3)OCO4)nc21 | ? | ? | – | –
COc1ccc(C(=O)NCc2nnc3ccc(-c4ccc(Cl)cc4)nn23)c(OC)c1 | – | – | – | –
Cc1ccc(-n2ncc3c(N4CCCCC4)ncnc32)cc1Cl | – | – | 7.1µM | –
N#Cc1cccc(-c2cn3c(n2)N(C(=O)c2ccoc2)CCC3)c1 | 25.1µM | – | – | –
